Results from PMC7862700, “An all-to-all approach to the identification of sequence-specific readers for epigenetic DNA modifications on cytosine”.

Tests used:
Assay in all cases: DAPPL (digital affinity profiling via proximity ligation, sequencing); 10 mM Tris-HCl pH 7.5, 50 mM NaCl, 1 mM DTT, 4% glycerol, room temperature, 30 min; GST-TFs on glutathione beads, 16-mer random dsDNA library, 0.1% formaldehyde crosslink after washing; high values mean tight binding
FLI1 = target: T1, FLI1 (Homo sapiens, UniProt Q01543 1-452); details: protein: recombinant; tags: N-terminal GST; dsDNA, one strand shown
T1 sequence: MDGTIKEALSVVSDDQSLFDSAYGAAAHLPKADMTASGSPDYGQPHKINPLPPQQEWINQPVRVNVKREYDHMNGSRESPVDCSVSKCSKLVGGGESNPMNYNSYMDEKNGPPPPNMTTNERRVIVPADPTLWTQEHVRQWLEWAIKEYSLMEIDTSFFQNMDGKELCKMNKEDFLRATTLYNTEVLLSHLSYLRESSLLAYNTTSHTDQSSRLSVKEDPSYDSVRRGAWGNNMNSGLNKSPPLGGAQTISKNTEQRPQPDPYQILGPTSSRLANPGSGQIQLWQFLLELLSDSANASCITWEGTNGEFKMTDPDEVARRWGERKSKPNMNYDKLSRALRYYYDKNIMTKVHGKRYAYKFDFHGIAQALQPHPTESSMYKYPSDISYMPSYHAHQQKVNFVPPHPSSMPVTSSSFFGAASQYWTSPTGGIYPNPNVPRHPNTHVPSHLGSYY
Outline: (§1)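 A tag-only sample was pooled with DNA-barcoded human transcription factors that had been expressed in yeast as GST fusions and captured on glutathione beads. The pools were incubated for 30 min at room temperature with 200 nmole of a random double-stranded 16-mer DNA library in Tris/NaCl/DTT/glycerol buffer, then washed, crosslinked with 0.1% formaldehyde, proximity-ligated (BsaI/T4 ligase, 1 h, 37 °C), PCR-amplified and sequenced on an Illumina NextSeq500. Binding signal is each hexamer's read frequency for a factor divided by its frequency for the tag-only sample.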

ELK1 = target: T2, ELK1 (Homo sapiens, UniProt P19419 1-428); details: protein: recombinant; tags: N-terminal GST; dsDNA, one strand shown
T2 sequence: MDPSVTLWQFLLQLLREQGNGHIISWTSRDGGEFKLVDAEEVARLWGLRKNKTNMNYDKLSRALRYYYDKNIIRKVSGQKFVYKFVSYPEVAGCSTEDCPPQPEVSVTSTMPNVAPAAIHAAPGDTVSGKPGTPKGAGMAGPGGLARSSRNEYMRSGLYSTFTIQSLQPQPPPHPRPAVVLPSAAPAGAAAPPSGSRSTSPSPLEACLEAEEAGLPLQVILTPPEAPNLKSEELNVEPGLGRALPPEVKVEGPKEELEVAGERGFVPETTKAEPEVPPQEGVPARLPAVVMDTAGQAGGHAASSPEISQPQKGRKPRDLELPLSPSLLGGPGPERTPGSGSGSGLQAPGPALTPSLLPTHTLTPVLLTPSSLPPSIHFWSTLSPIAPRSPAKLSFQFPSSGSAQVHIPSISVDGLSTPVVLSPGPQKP
Outline: as §1

GABPA = target: T3, GABPA (Homo sapiens, UniProt Q06546 1-454); details: protein: recombinant; tags: N-terminal GST; dsDNA, one strand shown
T3 sequence: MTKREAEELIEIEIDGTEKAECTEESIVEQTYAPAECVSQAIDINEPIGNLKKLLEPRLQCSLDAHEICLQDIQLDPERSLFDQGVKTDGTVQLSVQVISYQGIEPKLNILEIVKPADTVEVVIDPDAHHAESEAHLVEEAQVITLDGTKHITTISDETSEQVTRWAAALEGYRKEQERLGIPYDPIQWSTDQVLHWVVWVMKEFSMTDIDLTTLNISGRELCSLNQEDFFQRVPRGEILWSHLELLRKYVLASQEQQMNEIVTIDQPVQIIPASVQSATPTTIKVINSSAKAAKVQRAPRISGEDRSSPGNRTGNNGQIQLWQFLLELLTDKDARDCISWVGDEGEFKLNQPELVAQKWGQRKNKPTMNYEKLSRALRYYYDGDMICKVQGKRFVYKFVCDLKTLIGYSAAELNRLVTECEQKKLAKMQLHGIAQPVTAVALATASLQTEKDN
Outline: as §1

ERG = target: T4, ERG (Homo sapiens, UniProt P11308 1-479); details: protein: recombinant; tags: N-terminal GST; dsDNA, one strand shown
T4 sequence: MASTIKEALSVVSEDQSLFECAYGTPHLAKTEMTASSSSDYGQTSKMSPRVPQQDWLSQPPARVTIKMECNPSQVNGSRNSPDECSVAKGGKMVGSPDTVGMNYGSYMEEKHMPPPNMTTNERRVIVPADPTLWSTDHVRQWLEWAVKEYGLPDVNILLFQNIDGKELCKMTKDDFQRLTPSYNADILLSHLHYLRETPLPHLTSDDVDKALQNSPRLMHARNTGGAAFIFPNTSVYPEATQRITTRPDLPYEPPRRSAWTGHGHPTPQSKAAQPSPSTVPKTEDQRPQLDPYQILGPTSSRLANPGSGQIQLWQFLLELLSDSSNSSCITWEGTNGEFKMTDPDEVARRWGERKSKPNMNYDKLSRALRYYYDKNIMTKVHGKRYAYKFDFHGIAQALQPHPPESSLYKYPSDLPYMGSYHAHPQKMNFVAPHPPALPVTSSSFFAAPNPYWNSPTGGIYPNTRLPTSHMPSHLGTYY
Outline: as §1

ELF1 = ELF1 (Homo sapiens, UniProt P32519 1-619); details: protein: recombinant; tags: N-terminal GST; dsDNA, one strand shown
Chain of ELF1 (P32519 whole entry): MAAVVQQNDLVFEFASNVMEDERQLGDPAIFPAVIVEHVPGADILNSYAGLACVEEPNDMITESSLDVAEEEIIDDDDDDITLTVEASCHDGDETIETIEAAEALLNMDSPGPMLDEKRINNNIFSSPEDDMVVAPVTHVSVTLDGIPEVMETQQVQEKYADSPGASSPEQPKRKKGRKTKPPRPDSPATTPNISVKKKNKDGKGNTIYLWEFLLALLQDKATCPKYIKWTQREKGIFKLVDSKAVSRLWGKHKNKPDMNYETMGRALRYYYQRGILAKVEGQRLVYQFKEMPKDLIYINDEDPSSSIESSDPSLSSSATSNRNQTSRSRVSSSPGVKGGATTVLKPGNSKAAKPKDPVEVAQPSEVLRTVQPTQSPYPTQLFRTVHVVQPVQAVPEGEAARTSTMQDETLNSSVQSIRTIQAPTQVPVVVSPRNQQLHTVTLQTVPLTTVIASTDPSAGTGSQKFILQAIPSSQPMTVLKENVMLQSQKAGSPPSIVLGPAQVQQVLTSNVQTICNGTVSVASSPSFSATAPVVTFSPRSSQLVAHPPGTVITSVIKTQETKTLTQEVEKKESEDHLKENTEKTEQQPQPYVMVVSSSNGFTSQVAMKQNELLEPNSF
Outline: as §1

EHF = target: T5, EHF (Homo sapiens, UniProt Q9NZC4 1-300); details: protein: recombinant; tags: N-terminal GST; dsDNA, one strand shown
T5 sequence: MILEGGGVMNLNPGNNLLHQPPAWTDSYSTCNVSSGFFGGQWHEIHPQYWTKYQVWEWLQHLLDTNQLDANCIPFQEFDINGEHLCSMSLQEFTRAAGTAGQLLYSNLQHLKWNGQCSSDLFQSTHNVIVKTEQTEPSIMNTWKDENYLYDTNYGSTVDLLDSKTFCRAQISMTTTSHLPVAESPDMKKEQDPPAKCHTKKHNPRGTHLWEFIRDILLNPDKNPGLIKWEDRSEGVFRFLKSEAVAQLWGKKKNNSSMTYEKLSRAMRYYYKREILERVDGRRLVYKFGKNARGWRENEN
Outline: as §1

SPI1 = SPI1 (Homo sapiens, UniProt P17947 1-270); details: protein: recombinant; tags: N-terminal GST; dsDNA, one strand shown
Outline: as §1

SPIB = SPIB (Homo sapiens, UniProt Q01892 1-262); details: protein: recombinant; tags: N-terminal GST; dsDNA, one strand shown
Chain of SPIB (Q01892 whole entry): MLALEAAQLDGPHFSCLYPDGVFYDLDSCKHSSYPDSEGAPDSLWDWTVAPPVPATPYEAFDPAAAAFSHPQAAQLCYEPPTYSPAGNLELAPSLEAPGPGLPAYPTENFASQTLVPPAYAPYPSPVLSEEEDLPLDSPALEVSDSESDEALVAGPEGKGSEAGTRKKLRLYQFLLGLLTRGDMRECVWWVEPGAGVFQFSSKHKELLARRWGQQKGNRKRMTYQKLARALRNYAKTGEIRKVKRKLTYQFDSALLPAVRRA
Outline: as §1

ELK3 = target: T6, ELK3 (Homo sapiens, UniProt P41970 1-407); details: protein: recombinant; tags: N-terminal GST; dsDNA, one strand shown
T6 sequence: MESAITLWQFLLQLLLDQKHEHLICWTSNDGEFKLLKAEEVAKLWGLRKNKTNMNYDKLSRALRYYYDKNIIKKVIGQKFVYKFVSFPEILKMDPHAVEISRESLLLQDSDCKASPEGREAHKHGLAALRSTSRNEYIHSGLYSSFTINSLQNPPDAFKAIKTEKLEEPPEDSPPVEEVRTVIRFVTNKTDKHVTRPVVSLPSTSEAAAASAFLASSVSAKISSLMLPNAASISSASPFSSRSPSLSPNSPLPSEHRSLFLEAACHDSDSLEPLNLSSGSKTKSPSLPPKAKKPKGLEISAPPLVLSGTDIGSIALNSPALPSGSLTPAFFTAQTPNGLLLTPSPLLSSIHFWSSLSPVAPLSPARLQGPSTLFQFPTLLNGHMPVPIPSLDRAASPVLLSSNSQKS
Outline: as §1

FEV = target: T7, FEV (Homo sapiens, UniProt Q99581 1-238); details: protein: recombinant; tags: N-terminal GST; dsDNA, one strand shown
T7 sequence: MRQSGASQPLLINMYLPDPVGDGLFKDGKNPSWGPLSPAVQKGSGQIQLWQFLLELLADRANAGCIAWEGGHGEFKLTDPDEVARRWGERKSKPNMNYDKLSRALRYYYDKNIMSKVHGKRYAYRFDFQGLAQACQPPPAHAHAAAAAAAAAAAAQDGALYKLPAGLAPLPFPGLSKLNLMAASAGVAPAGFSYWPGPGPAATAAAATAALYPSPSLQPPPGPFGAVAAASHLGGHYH
Outline: as §1

ETV5 = ETV5 (Homo sapiens, UniProt P41161 1-510); details: protein: recombinant; tags: N-terminal GST; dsDNA, one strand shown
Chain of ETV5 (P41161 whole entry): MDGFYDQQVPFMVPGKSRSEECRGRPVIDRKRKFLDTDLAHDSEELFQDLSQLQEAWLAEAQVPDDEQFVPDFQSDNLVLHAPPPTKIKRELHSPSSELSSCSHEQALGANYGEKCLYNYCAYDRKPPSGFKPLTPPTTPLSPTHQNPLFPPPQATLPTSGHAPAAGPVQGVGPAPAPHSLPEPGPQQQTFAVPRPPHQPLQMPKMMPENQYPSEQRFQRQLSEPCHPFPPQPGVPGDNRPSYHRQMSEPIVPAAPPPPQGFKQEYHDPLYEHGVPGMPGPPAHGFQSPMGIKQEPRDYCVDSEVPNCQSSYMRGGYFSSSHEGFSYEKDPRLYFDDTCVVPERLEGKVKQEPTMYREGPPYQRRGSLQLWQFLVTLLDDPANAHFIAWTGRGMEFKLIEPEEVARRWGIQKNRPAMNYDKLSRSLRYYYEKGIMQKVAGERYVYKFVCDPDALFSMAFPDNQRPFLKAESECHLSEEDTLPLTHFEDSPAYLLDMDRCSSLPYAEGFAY
Outline: as §1

HSF1 = HSF1 (Homo sapiens, UniProt Q00613 1-529); details: protein: recombinant; tags: N-terminal GST; chain copies: 3; dsDNA, one strand shown
Chain of HSF1 (Q00613 whole entry): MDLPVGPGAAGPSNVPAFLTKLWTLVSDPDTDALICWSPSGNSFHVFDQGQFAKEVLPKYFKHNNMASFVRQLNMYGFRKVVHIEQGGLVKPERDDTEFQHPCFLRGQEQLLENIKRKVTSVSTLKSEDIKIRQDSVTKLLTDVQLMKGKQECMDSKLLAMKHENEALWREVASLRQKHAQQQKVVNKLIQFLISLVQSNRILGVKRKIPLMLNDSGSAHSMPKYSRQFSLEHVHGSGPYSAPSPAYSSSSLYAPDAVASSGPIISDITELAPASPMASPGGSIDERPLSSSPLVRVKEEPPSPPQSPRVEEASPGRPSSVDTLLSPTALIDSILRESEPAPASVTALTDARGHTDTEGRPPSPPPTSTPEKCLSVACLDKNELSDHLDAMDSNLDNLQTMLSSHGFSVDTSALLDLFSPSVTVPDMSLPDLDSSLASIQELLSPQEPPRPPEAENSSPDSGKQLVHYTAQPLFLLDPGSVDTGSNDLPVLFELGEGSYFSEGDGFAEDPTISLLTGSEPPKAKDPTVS
Outline: as §1

SPIC = target: T8, SPIC (Homo sapiens, UniProt Q8N5J4 1-248); details: protein: recombinant; tags: N-terminal GST; dsDNA, one strand shown
T8 sequence: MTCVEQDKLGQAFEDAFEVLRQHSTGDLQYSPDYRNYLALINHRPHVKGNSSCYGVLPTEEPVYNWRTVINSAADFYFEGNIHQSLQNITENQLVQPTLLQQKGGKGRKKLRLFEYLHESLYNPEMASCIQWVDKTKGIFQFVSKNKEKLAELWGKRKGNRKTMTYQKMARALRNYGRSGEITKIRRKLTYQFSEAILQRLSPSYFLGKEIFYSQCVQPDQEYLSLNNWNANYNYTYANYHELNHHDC
Outline: as §1

ELF4 = ELF4 (Homo sapiens, UniProt Q99607 1-663); details: protein: recombinant; tags: N-terminal GST; dsDNA, one strand shown
Chain of ELF4 (Q99607 whole entry): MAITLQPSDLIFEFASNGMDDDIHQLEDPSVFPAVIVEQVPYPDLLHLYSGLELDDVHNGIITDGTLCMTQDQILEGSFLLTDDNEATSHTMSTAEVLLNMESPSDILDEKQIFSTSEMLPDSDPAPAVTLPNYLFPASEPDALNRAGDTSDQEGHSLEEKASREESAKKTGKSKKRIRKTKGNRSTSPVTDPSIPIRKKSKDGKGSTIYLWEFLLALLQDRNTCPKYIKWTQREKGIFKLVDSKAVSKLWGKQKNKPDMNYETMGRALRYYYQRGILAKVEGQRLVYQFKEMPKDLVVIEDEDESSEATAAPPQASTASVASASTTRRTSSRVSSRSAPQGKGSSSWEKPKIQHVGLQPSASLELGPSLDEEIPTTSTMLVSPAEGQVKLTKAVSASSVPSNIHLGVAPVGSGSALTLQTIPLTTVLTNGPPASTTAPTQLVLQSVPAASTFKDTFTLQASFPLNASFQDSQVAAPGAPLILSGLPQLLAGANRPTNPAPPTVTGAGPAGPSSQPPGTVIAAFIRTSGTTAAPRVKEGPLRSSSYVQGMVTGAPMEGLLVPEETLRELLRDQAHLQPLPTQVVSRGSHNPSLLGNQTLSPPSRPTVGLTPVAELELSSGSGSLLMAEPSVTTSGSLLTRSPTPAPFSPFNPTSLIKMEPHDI
Outline: as §1

ELK4 = target: T9, ELK4 (Homo sapiens, UniProt P28324-2 1-405); details: protein: recombinant; tags: N-terminal GST; dsDNA, one strand shown
T9 sequence: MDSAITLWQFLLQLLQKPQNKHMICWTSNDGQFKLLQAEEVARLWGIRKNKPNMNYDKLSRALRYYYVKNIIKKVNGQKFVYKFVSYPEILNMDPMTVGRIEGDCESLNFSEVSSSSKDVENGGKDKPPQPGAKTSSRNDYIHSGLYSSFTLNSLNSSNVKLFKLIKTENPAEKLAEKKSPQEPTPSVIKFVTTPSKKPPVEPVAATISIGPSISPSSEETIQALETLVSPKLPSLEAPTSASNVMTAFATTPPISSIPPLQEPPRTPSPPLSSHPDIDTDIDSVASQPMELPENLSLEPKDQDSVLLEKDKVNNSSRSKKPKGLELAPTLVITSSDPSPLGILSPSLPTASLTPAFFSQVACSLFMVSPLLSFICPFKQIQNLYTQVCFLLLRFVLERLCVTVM
Outline: as §1

ETV2 = target: T10, ETV2 (Homo sapiens, UniProt O00321 1-342); details: protein: recombinant; tags: N-terminal GST; dsDNA, one strand shown
T10 sequence: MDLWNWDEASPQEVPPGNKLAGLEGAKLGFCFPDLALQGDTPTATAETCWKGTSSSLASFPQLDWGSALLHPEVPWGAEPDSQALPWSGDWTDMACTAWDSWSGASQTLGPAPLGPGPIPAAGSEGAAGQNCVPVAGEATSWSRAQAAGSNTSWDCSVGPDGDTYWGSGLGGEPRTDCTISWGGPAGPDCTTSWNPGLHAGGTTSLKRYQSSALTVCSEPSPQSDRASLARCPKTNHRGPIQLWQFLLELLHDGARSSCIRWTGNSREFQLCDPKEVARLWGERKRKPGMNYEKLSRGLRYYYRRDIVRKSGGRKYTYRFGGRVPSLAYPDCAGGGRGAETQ
Outline: as §1

ELF3 = target: T11, ELF3 (Homo sapiens, UniProt P78545 1-371); details: protein: recombinant; tags: N-terminal GST; dsDNA, one strand shown
T11 sequence: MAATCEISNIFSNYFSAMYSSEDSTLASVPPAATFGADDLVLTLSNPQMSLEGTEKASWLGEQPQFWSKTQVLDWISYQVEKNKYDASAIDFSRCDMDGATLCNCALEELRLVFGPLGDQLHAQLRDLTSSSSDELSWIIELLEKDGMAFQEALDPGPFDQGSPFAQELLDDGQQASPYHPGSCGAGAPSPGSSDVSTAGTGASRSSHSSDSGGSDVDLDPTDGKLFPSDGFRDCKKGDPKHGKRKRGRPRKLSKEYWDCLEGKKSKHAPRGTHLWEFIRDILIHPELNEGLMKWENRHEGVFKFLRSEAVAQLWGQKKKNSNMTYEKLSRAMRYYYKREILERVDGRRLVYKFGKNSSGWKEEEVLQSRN
Outline: as §1

CRX = CRX (Homo sapiens, UniProt O43186 1-299); details: protein: recombinant; tags: N-terminal GST; dsDNA, one strand shown
Chain of CRX (O43186 whole entry): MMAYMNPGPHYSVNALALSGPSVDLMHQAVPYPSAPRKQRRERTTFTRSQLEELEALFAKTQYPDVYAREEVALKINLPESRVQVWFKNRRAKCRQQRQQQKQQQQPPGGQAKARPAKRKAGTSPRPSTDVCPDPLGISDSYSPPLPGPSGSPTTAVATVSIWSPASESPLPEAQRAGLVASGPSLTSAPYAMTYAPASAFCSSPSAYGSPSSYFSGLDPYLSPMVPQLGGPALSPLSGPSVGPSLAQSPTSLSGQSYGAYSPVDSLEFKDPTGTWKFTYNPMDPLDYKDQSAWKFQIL
Outline: as §1

ETV1 = ETV1 (Homo sapiens, UniProt P50549 1-477); details: protein: recombinant; tags: N-terminal GST; dsDNA, one strand shown
Chain of ETV1 (P50549 whole entry): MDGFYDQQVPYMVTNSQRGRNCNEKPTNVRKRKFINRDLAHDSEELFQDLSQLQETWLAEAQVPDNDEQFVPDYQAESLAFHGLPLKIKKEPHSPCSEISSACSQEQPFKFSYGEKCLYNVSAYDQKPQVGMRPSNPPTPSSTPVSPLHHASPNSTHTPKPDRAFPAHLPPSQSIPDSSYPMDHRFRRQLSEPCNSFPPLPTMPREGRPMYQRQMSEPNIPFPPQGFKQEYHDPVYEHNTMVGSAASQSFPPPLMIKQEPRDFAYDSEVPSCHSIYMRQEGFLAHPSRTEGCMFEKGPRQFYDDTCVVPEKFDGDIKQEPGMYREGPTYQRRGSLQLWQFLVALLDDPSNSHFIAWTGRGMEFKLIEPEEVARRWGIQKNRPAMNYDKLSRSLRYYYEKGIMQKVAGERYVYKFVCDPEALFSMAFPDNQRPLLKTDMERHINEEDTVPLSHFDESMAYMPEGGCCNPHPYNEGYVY
Outline: as §1

In the case of TGGCAT, the binding signal (FLI1) is reported as 1.23 fold enrichment (6-mer frequency, TF over GST control), the binding signal (ELK1) is reported as 1.2 fold enrichment (6-mer frequency, TF over GST control) and the binding signal (GABPA) is reported as 1.2 fold enrichment (6-mer frequency, TF over GST control). For the same sequence, the binding signal (ERG) was 1.14 fold enrichment (6-mer frequency, TF over GST control), the binding signal (ELF1) was 1.17 fold enrichment (6-mer frequency, TF over GST control) and the binding signal (EHF) was 1.12 fold enrichment (6-mer frequency, TF over GST control). The binding signal (SPI1) was 1.11 fold enrichment (6-mer frequency, TF over GST control), the binding signal (SPIB) was 1.07 fold enrichment (6-mer frequency, TF over GST control) and the binding signal (ELK3) was 1.13 fold enrichment (6-mer frequency, TF over GST control). For the same sequence, the binding signal (FEV) was 1.3 fold enrichment (6-mer frequency, TF over GST control), the binding signal (ETV5) was 1.13 fold enrichment (6-mer frequency, TF over GST control) and the binding signal (HSF1) was 1.26 fold enrichment (6-mer frequency, TF over GST control). The binding signal (SPIC) was 1.24 fold enrichment (6-mer frequency, TF over GST control), the binding signal (ELF4) was 1.18 fold enrichment (6-mer frequency, TF over GST control) and the binding signal (ELK4) was 1.21 fold enrichment (6-mer frequency, TF over GST control). For the same sequence, the binding signal (ETV2) was 1.37 fold enrichment (6-mer frequency, TF over GST control), the binding signal (ELF3) was 1.24 fold enrichment (6-mer frequency, TF over GST control) and the binding signal (CRX) was 1.21 fold enrichment (6-mer frequency, TF over GST control). The binding signal (ETV1) was 1.18 fold enrichment (6-mer frequency, TF over GST control).
